According to PubChem BioAssay AID485272 (The Scripps Research Institute Molecular Screening Center, 2010):
Hit rate of the full screen: of about 330,000 compounds, about 1,300 (0.39%) were called active.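 The calls were made as follows: active = percent inhibition above a cutoff equal to the mean of all tested compounds plus 3 SD (cut at about 15% in these data); inactive = the rest.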 The entries come from a sample that favours actives as a whole.

Target: Protein-arginine deiminase type-4 (Homo sapiens) (UniProt Q9UM07)
Assay: human PAD4 inhibitors, primary screen, biochemical, fluorescence polarization, 1536-well format (AID 485272);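 also: 0% = PAD4 with RCA probe and DMSO and 100% = probe without PAD4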
Conditions: recombinant PAD4, RCA probe fluorescence polarization; at 6.36 µM; stronger effect = higher value

Protein-arginine deiminase type-4 (Homo sapiens), sequence (Q9UM07 whole entry, looked up): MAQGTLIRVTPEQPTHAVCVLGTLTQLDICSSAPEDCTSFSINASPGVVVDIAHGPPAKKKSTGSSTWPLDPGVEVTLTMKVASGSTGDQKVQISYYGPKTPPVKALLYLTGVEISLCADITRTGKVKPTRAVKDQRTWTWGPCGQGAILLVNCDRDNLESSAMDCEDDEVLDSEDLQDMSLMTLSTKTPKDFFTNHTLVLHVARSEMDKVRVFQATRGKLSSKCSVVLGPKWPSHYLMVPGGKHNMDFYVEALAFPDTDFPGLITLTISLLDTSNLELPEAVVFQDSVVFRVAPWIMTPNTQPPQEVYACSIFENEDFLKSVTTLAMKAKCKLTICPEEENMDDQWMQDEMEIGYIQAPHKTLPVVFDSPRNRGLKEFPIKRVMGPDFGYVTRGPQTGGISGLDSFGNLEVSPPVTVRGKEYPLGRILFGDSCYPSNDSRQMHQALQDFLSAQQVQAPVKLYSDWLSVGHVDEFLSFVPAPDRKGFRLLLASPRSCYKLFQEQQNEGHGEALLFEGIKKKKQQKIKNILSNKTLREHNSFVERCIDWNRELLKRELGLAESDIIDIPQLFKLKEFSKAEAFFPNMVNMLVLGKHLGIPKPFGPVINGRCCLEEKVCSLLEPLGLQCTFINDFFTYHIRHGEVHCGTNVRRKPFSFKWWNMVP

**Q.** With `O=C(COc1ccc2ccccc2c1)N1CCN(Cc2ccncc2)CC1` as the compound, how does the inhibition read?
**A.** 3.09% (inactive)

**Q.** With `CC(C)N(CC#CCC1(O)c2ccccc2-c2ccccc21)C(C)C` as the compound, how does the inhibition read?
**A.** 2.13% (inactive)

**Q.** With `COc1ccccc1C1=NCc2nnc(CSC)n2-c2ccc(Cl)cc21` as the compound, how does the inhibition read?
**A.** 21.5% (active)

**Q.** With `CCOC(=O)c1c(N)n(Cc2ccccc2)c2nc3ccccc3nc12` as the compound, how does the inhibition read?
**A.** 42.1% (active)

**Q.** Which inhibition does the source give for `CC/C(=N\NC(=O)c1ccccc1O)c1c(O)n(Cc2ccccc2)c(=O)[nH]c1=O` here?
**A.** -6.35% (inactive)

**Q.** How did the inhibition turn out when `COc1cc(Cn2c(N)c(C(=O)NCc3ccco3)c3nc4ccccc4nc32)cc(OC)c1OC` was run?
**A.** -2.07% (inactive)

**Q.** `Cc1cccc(-n2c(O)c(C=NC34CN5CN(CN(C5)C3)C4)c(=O)[nH]c2=O)c1` was tested. Which inhibition did it give?
**A.** 6.25% (inactive)

**Q.** With `CN1CCN(Cc2ccccc2C(F)(F)F)CC1` as the compound, how does the inhibition read?
**A.** 6.58% (inactive)

**Q.** How did the inhibition turn out when `Cc1ccc(N2C(=O)NC(=O)C(CCc3ccncc3)(Cc3cccc(Cl)c3Cl)C2=O)cc1` (stereo not given) was run?
**A.** 1.57% (inactive)

**Q.** With `COc1ccc(CN2CCN(c3ccccc3F)CC2)c(OC)c1` as the compound, how does the inhibition read?
**A.** -6.62% (inactive)
